Records with an inconclusive call do not appear. Activity calls are given as the source filed them. Calls come from the whole dose curve; as a rule, active = well fitted curve in the direction sought with a large enough effect; inconclusive = small, poorly fitted or top-dose-only effect, or another doubt; inactive = no such curve, though single readings can be large; an effect the other way counts as inactive or inconclusive.

Experiment [1] can be described thus: NS1 protein of Zika virus - qHTS assay to identify small molecule inhibitors in human HEK 293 cells (AID 1347053). Note: series mostly up to about 46 µM; nearly all actives have a fitted effect of over 55% in size. The essentials:
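In this cell-based screen, HEK 293 cultures received compound for one hour before Zika MR766 at MOI = 0.5. NS1 was quantified 24 hours later by TR-FRET, normalized to virus-free wells and infected wells.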
In general terms: qHTS replaces the single test concentration by a dilution series.

The nature of experiment [2]: qHTS of pediatric cancer cell lines to identify multiple opportunities for drug repurposing: Primary screen for TC32 cells (AID 1347089). Note: nearly all actives have a fitted effect of over 60% in size. The essentials: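 Luminescent ATP read-out (CellTiter-Glo) of metabolically active TC32 cells after 48 h exposure. Concentration-response curves came from 11-point (MIPE, 0.78 nM–46 µM) or 8-point (NPC, 0.59 nM–46 µM) primary titrations; follow-up used 11 points.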

A short description of experiment [3]: qHTS of pediatric cancer cell lines to identify multiple opportunities for drug repurposing: Primary screen for DAOY cells (AID 1347090). Note: nearly all actives have a fitted effect of over 55% in size. Note: potency is the fitted concentration of half-maximal effect. The essentials: (§1)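 Eight- or eleven-point concentration series, 48 h treatment at 37 degrees C in growth media; readout CellTiter-Glo luminescence. Potency and efficacy were taken from the concentration-response curves.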
The nature of experiment [4]: qHTS of pediatric cancer cell lines to identify multiple opportunities for drug repurposing: Primary screen for SJ-GBM2 cells (AID 1347091). Note: potency is the fitted concentration of half-maximal effect. The essentials:
as §1

The nature of experiment [5]: qHTS of pediatric cancer cell lines to identify multiple opportunities for drug repurposing: Primary screen for A673 cells (AID 1347092). Note: nearly all actives have a fitted effect of over 45% in size. Note: potency is the fitted concentration of half-maximal effect. The essentials:
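Cell viability of A673 measured by CellTiter-Glo ATP luminescence after 48 hours compound exposure. Dilution series spanned 0.78 nM to 46 µM (MIPE, 11-point) or 0.59 nM to 46 µM (NPC, 8-point); bortezomib 2.3 uM positive control.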

Experiment [6] is described as follows: qHTS of pediatric cancer cell lines to identify multiple opportunities for drug repurposing: Primary screen for U-2 OS cells (AID 1347096). Note: nearly all actives have a fitted effect of over 50% in size. Note: potency is the fitted concentration of half-maximal effect. The essentials: (§2)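 Cells (500-1,000/well) in growth media were settled 5 h at 37 degrees C, then given compounds for 48 h. Viability was read as CellTiter-Glo luminescence. Primary runs used MIPE at 11 points (0.78 nM-46 µM) and NPC at 8 points (0.59 nM-46 µM); follow-ups used 11 points.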

A short description of experiment [7]: qHTS of pediatric cancer cell lines to identify multiple opportunities for drug repurposing: Primary screen for Rh18 cells (AID 1347102). Note: nearly all actives have a fitted effect of over 65% in size. Note: potency is the fitted concentration of half-maximal effect. The essentials: as §2
The nature of experiment [8]: qHTS of pediatric cancer cell lines to identify multiple opportunities for drug repurposing: Primary screen for OHS-50 cells (AID 1347103). Note: nearly all actives have a fitted effect of over 40% in size. Note: potency is the fitted concentration of half-maximal effect. The essentials:
(§3)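 Cells (500-1,000/well) rested 5 h, then received compounds for 48 h; metabolically active cells were measured by CellTiter-Glo luminescence. Final concentrations spanned up to 46 µM (MIPE, 11-point) or 0.59 nM-46 µM (NPC, 8-point) in primary screens, 11-point in follow-ups.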

Experiment [9] can be described thus: qHTS of pediatric cancer cell lines to identify multiple opportunities for drug repurposing: Primary screen for BT-37 cells (AID 1347094). Note: potency is the fitted concentration of half-maximal effect. The essentials: (§4)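 ATP-based luminescence (CellTiter-Glo) quantifies viability after a 48-hour exposure. Compounds are dosed across 8 or 11 final concentrations; DMSO and 2.3 µM bortezomib serve as controls.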
Experiment [10] in a line: qHTS of pediatric cancer cell lines to identify multiple opportunities for drug repurposing: Primary screen for NB-EBc1 cells (AID 1347095). Note: potency is the fitted concentration of half-maximal effect. The essentials:
as §4

The nature of experiment [11]: qHTS of pediatric cancer cell lines to identify multiple opportunities for drug repurposing: Primary screen for NB1643 cells (AID 1347099). Note: nearly all actives have a fitted effect of over 50% in size. Note: potency is the fitted concentration of half-maximal effect. The essentials:
as §4

Experiment [12] in a line: qHTS of pediatric cancer cell lines to identify multiple opportunities for drug repurposing: Primary screen for LAN-5 cells (AID 1347100). The essentials:
as §2

A short description of experiment [13]: qHTS of pediatric cancer cell lines to identify multiple opportunities for drug repurposing: Primary screen for Saos-2 cells (AID 1347097). Note: nearly all actives have a fitted effect of over 40% in size. The essentials: as §4
The nature of experiment [14]: qHTS of pediatric cancer cell lines to identify multiple opportunities for drug repurposing: Primary screen for BT-12 cells (AID 1347101). Note: nearly all actives have a fitted effect of over 25% in size. Note: potency is the fitted concentration of half-maximal effect. The essentials:
as §3

A short description of experiment [15]: qHTS of pediatric cancer cell lines to identify multiple opportunities for drug repurposing: Primary screen for SK-N-MC cells (AID 1347093). Note: potency is the fitted concentration of half-maximal effect. The essentials: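 Metabolically active cells were quantified by ATP-dependent luminescence (CellTiter-Glo, 15 min at room temperature) following 48 h treatment. Cells had been plated at 500-1,000 per well and settled for 5 h beforehand.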

Experiment [16] in a line: qHTS of pediatric cancer cell lines to identify multiple opportunities for drug repurposing: Primary screen for SK-N-SH cells (AID 1347098). Note: nearly all actives have a fitted effect of over 65% in size. Note: potency is the fitted concentration of half-maximal effect. The essentials: as §3

In the case of `Cn1c(=O)c(F)c(Nc2ccc(I)cc2F)c2c(=O)n(C[C@@H](O)CO)cnc21`, the Potency entry in [1], in experiment [2], in [4], in experiment [5] and in experiment [8] was “inactive” each time. Moreover, the Potency in [3] is 18.7 µM (active); in [6] it was 5.9 µM (active); in experiment [7] it was 20.9 µM (active).

As for `O=C(C=Cc1ccc(/C=C/C(=O)Nc2ccc(C3=NCCN3)cc2)cc1)Nc1ccc(C2=NCCN2)cc1`, the Potency result in experiment [1], in [2], in experiment [3], in [4], in [5] and in experiment [9] was “inactive” each time. In addition, the Potency result in [10], in experiment [6], in experiment [11], in experiment [12], in [7] and in experiment [8] was “inactive” throughout.

For the compound `CNCc1ccc(-c2[nH]c3cc(F)cc4c3c2CCNC4=O)cc1`, the Potency entry in [1], in experiment [2], in experiment [3], in experiment [4], in experiment [6] and in experiment [13] was “inactive” each time. Further, the Potency result in [14], in experiment [7] and in [8] was “inactive” each time. Further, the Potency in experiment [5] is 4.69 µM (active).

Take `CCC(=O)N[C@H]1CC[C@H](C(=O)N(C)c2ccc(-c3nc4ccccc4o3)cc2)C1`: the Potency entry in experiment [1], in experiment [2], in experiment [10], in experiment [6] and in experiment [7] was “inactive” in each case. Besides, the Potency was 5.9 µM (active) in experiment [3]; 3.72 µM (active) in experiment [5]; 0.833 µM (active) in experiment [15]; 1.66 µM (active) in experiment [11]; 19.3 µM (active) in [8].

Turning to `COc1ccc(CCN2CCN(CCCc3ccccc3)CC2)cc1OC`, the Potency entry in experiment [1], in experiment [2], in experiment [3], in experiment [4], in experiment [6] and in experiment [16] was “inactive” each time. For the same compound, the Potency entry in experiment [7] is “inactive”. Further, the Potency in experiment [15] was 18.7 µM (active).

With `Cc1cc(C=c2sc3nc4ccccc4n3c2=O)c(C)n1-c1ccccc1`, the Potency entry in experiment [1], in experiment [2], in [3], in experiment [4], in [5] and in [15] was “inactive” in each case. The Potency entry in experiment [10], in experiment [6], in [12] and in experiment [14] was “inactive” throughout.

Consider `COc1ccc2nc(S(=O)Cc3ncc(C)c(OC)c3C)[nH]c2c1` (centres undefined), for which the Potency result in experiment [1], in experiment [2], in experiment [3], in experiment [4], in experiment [10] and in [6] was “inactive” each time. Also, the Potency entry in [12] and in [7] was “inactive” each time.

As for `Cc1cccc(-c2nn(C(=S)Nc3ccccc3)cc2-c2ccnc3ccccc23)n1`, the Potency result in [1], in [2], in experiment [3], in [5], in experiment [15] and in [9] was “inactive” in each case. The Potency result in experiment [10], in experiment [6], in experiment [16], in [11], in experiment [12] and in experiment [7] was “inactive” in each case.

With `O=C(NOC[C@H](O)CO)c1ccc(F)c(F)c1Nc1ccc(I)cc1F`, the Potency entry in experiment [1], in [2], in [4], in experiment [13], in experiment [7] and in [8] was “inactive” each time. Also, the Potency is 18.7 µM (active) in experiment [3], 5.9 µM (active) in experiment [5], 0.0469 µM (active) in experiment [15] and 0.341 µM (active) in experiment [16].

With `Cn1cnc2c(F)c(Nc3ccc(Br)cc3Cl)c(C(=O)NOCCO)cc21`, the Potency result in [1], in [2], in experiment [4] and in experiment [8] was “inactive” in each case. Moreover, the Potency in experiment [3] was 14.8 µM (active); in experiment [5] it was 2.35 µM (active); in experiment [15], 2.64 µM (active); in [11], 9.35 µM (active).

With `CCN(CC)CCCC(C)Nc1nc(C)cc(Nc2ccc3nc(C)cc(N)c3c2)n1` (centres undefined), the Potency entry in experiment [1], in experiment [2], in [3], in experiment [4], in experiment [15] and in experiment [9] was “inactive” each time. In addition, the Potency result in experiment [10], in experiment [6], in experiment [16], in experiment [11], in experiment [12] and in [14] was “inactive” in each case. Moreover, in experiment [7], the Potency result is “inactive”.

Consider `CNC(=O)c1ccc(N2C(=S)N(c3ccc(C#N)c(C(F)(F)F)c3)C(=O)C2(C)C)cc1F`, for which the Potency entry in experiment [1], in experiment [2], in experiment [3], in experiment [5], in [15] and in [9] was “inactive” each time. Further, the Potency result in experiment [10], in [6], in [13], in [11], in experiment [12] and in [7] was “inactive” throughout.

`Cc1ccnc(NS(=O)(=O)c2ccc(NC(=O)Nc3ccc(S(=O)(=O)Nc4nccc(C)n4)cc3)cc2)n1`: the Potency entry in experiment [1], in experiment [2], in experiment [3], in experiment [6], in [11] and in [7] was “inactive” each time. In addition, in experiment [8], the Potency entry was “inactive”. In addition, the Potency in experiment [4] is 16.6 µM (active); in experiment [9], 10.9 µM (active); in [10], 14.8 µM (active); in experiment [14] it was 24.3 µM (active).

For `CC(C)(C)OC(=O)CN(Cc1ccc(Cl)cc1)Cc1ccc([N+](=O)[O-])s1`, the Potency result in experiment [1], in experiment [2], in [3], in experiment [4], in experiment [5] and in experiment [6] was “inactive” in each case. Besides, the Potency result in experiment [12] and in experiment [7] was “inactive” each time. The Potency in experiment [15] is 20.9 µM (active).

As for `CN(C)C(=O)c1ccc(S(=O)(=O)c2ccc(NC(=O)[C@@](C)(O)C(F)(F)F)c(Cl)c2)cc1`, the Potency result in [1], in experiment [2], in experiment [4], in experiment [10], in experiment [6] and in experiment [12] was “inactive” throughout. Besides, the Potency entry in experiment [7] was “inactive”. Also, the Potency in [3] is 18.7 µM (active); in experiment [5], 18.7 µM (active); in [15], 16.6 µM (active).

As to `OCCn1cc(-c2cnc3nnn(Cc4ccc5ncccc5c4)c3n2)cn1`, the Potency result in experiment [1], in [2], in [3], in [5], in [15] and in [10] was “inactive” in each case. In addition, the Potency entry in [6], in experiment [16], in experiment [11], in experiment [12], in experiment [14] and in experiment [7] was “inactive” each time. In addition, in experiment [8], the Potency result was “inactive”. In addition, the Potency in experiment [4] is 0.0059 µM (active).

With `COc1ccc([C@@H]2CC(=O)c3c(O)cc(O[C@@H]4O[C@H](CO[C@@H]5O[C@@H](C)[C@H](O)[C@@H](O)[C@@H]5O)[C@@H](O)[C@H](O)[C@@H]4O)cc3O2)cc1O`, the Potency entry in experiment [1], in [2], in experiment [3], in experiment [4], in experiment [9] and in experiment [10] was “inactive” each time. Further, the Potency result in experiment [6], in [13], in experiment [16], in [11], in [12] and in experiment [7] was “inactive” each time. Further, the Potency entry in experiment [8] was “inactive”. Further, the Potency in [15] is 16.6 µM (active).

Values taken from PubChem BioAssay (NCATS).
